Source: PubChem
D3 ag – qHTS of D3 Dopamine Receptor Agonist: qHTS | max activation, % | D3R DiscoveRx beta-arrestin cells, luminescence, 90 min | D(3) dopamine receptor (Homo sapiens), P35462 | 0.58% of 410,000 active; in the data active = max activation above about 30%; also: 0% is about no effect
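Cells at 1500/well, incubated overnight, then treated with pinned compounds (dopamine as control) for 90 min at 37 degrees C. DiscoveRx reagent added for 30 - 60 minutes at room temperature; luminescence read.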
ClpP mod – qHTS Assay for Activators of ClpP. purified B. subtilis ClpP, FRET peptide cleavage, 20 min. Potency, µM (highest dose often 57.5 µM), for the others: top-dose activity change, negative = active. 1.9% of 340,000 active. AID 651965, 2013. ATP-dependent Clp protease proteolytic subunit (Bacillus subtilis (strain 168)), P80244; active = well fitted falling curve with a large enough effect; inconclusive = small, poorly fitted or top-dose-only effect; inactive = no such curve, though single readings can be large or run the other way; also: potency is read from the fitted curve at half-maximal effect; the source files actives as falling curves though it sought activators and does not explain the sign; nearly all actives have a fitted effect of over 65% in size
Target sequence (P80244 whole entry, looked up): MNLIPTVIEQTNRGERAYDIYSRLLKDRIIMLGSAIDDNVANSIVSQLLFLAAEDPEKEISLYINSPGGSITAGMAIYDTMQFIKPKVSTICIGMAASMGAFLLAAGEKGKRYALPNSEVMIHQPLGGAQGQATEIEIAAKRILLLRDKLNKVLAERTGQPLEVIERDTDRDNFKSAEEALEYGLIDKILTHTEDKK
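ClpP 10 microg/mL final, pH 8 Tris/KCl buffer with BSA, glycerol, Tween-20; compound pinned in; FRET-FV substrate; RT 20 min; Ex320/Em430; ΔFRET vs ADEP 5.8 microM, DMSO, no enzyme.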
D3 antag – qHTS of D3 Dopamine Receptor Antagonist: qHTS. D3R cells, DiscoveRx beta-arrestin luminescence, antagonist mode; active compounds read low. D(3) dopamine receptor (Homo sapiens), P35462. AID 652054, 2013. max response, negative = inhibition, %. 2.5% of 360,000 active; in the data active = max response below about -50%; inconclusive = no clear call, values can overlap the other calls; also: % is scaled to controls: 0 for no effect and ±100 for the full control effect
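Cells plated overnight at 1500 cells/well, then exposed to library compounds with dopamine controls for 90 minutes at 37 degrees C. DiscoveRx reagent added for 30–60 minutes at room temperature; luminescence read, quantitative HTS format.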
TDP1 cell CPT – qHTS for Inhibitors of human tyrosyl-DNA phosphodiesterase 1 (TDP1): qHTS in cells in presence of CPT | AID 686979, 2013 | chicken DT40 Tdp1-/-;hTDP1 cells + 20 nM CPT, ATP luminescence, 48 h | 12% of 420,000 active | Potency, µM (highest dose often 46.2 µM), without a hit: top-dose activity change, negative = growth inhibition, usual class: inhibitors; also: potency is read from the fitted curve at half-maximal effect; % is scaled to controls: 0 for no effect and ±100 for the full control effect; nearly all actives have a fitted effect of over 55% in size
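Cell growth measured by CellTiter-Glo luminescence after a minimum 48 h, 37 C compound exposure with 20 nM CPT in Tdp1-knockout DT40 cells stably expressing hTDP1, seeded 400/well; qHTS titration format.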
IL-1B inflam inh – qHTS for Inhibitors of Inflammasome Signaling: IL-1-beta AlphaLISA Primary Screen; THP-1 LPS/ATP IL-1B secretion, AlphaLISA, 16 h; active compounds read low; activity change, % at 57.5 µM; 4.7% of 360,000 active; in the data active = activity change below about -50%; inconclusive = mostly about -30% to -49%; also: % is scaled to controls: 0 for no effect and ±100 for the full control effect
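Secreted IL-1B measured by AlphaLISA bead assay after 16 h compound exposure of THP-1 cells; compounds (final up to 57.5 uM) added 1 h before LPS (250 ng/mL) and ATP (1.25 mM) stimulation; lower signal means less secretion.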
TDP1 cell noCPT – qHTS for Inhibitors of human tyrosyl-DNA phosphodiesterase 1 (TDP1): qHTS in cells in absence of CPT | DT40 Tdp1-/- hTDP1 cells, no CPT, ATP luminescence, 48 h | Potency, µM (doses to about 46.2 µM), inactives show top-dose activity change, negative = growth inhibition, usual class: inhibitors | 15% of 420,000 active | AID 686978, 2013; also: potency is read from the fitted curve at half-maximal effect; % is scaled to controls: 0 for no effect and ±100 for the full control effect; nearly all actives have a fitted effect of over 55% in size
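Growth of hTDP1-complemented DT40 Tdp1-knockout cells is measured by ATP luminescence after at least 48 hr compound exposure at 37 °C, with DMSO substituting for the 20 nM CPT used in the parallel screen.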
* marks the source's active call; other numbers are inactive results; u = inconclusive; x = no result given. Hits are enriched below; roughly 21% of the tested compounds scored in any of these assays. Unless noted, calls follow the shape of the dose curve; as a rule, active = well fitted inhibition curve with a large enough effect; inconclusive = small, poorly fitted or top-dose-only effect; inactive = flat fitted curve, though single readings scatter.

SMILES	D3 ag	ClpP mod	D3 antag	TDP1 cell CPT	IL-1B inflam inh	TDP1 cell noCPT
CC(=O)Nc1ccc(N=Cc2c(O)ccc3ccccc23)cc1	3	-3%	11	-1%	18	10%
CC(C)CN1CC[C@@]2(CCCN(C(=O)c3cccc(F)c3)C2)C1	x	x	x	5%	x	-2%
COc1cccc(Cc2nc3ccccc3nc2SCC(=O)Nc2cccc(C)c2)c1	6	-2%	x	u	x	u
Cc1ccc(C(CNS(=O)(=O)c2ccc([N+](=O)[O-])cc2)N2CCN(C)CC2)cc1 (stereo not drawn)	-8	x	-18	-23%	-12	u
COC(=O)Nc1ccc(S(=O)(=O)N2CCCC(C(=O)N3CCN(C)CC3)C2)cc1 (stereo not drawn)	1	-2%	-8	-17%	3	3%
CN(Cc1ccccc1)Cc1cc(=O)oc2ccc3ccccc3c12	5	-21%	29	u	31	18µM*
CCOc1ccc(N(CC)C(=O)c2cc3c(s2)-c2ccc(Cl)cc2SC3)cc1	-2	1%	x	12µM*	x	u
Cc1ccc(C(=O)N/C(=C\c2ccc(-c3cccc([N+](=O)[O-])c3)o2)C(=O)NC(C)(C)C)cc1	2	2%	46	15µM*	-7	16µM*
CCn1c(=NC(=O)CSC(C)=O)sc2ccccc21	-17	-28%	36	21µM*	-16	u
COc1cc(/C=N/NC(=O)CCN2CCN(C)CC2)cc2c1OCO2	-23	16µM*	0	-3%	0	-4%
COC(=O)c1cc(NC(=O)c2nn(C)c3c2CSc2ccccc2-3)cc(C(=O)OC)c1	18	-1%	x	6%	x	5%
COc1ccc(S(=O)(=O)Cc2ccc(C(=O)NCc3ccco3)o2)cc1	2	1%	19	-14%	-22	-7%
C/C(=N\NC(=O)COc1ccccc1[N+](=O)[O-])c1cccs1	0	x	-4	-23%	35	u
COc1c(Cl)cc(C(=O)Nc2cccnc2)cc1Cl	5	0%	0	-7%	11	-20%
CC(OC(=O)CSc1ccccc1)C(=O)NC1CCCCC1C (stereo not drawn)	4	1%	9	4%	13	-5%
Cc1cc(C=O)c(C)n1-c1ccc(Oc2ccc([N+](=O)[O-])cn2)cc1	0	1%	-5	-11%	7	-7%
COc1ccc(C(=O)NNC(=O)c2cc3ccccc3cc2O)cc1	4	-9%	24	u	140	13µM*
CCS(=O)(=O)Nc1ccc(-c2ccc(NS(=O)(=O)CC)c(OC)c2)cc1OC	-5	11µM*	8	-68%	-17	u
O=C(Oc1coc(CSc2ncccn2)cc1=O)c1cccs1	4	x	3	20%	27	-8%
CCOC(=O)c1c(CN2CCC(C)CC2)oc2ccc(OC)cc12	-2	-9%	-20	23µM*	-29	u
COc1ccc(C(=O)Nc2ccc(C)cn2)c(OC)c1	2	1%	-14	21µM*	-10	u
O=[N+]([O-])c1ccc(/C=N/Nc2nc(N3CCCC3)nc(N3CCCC3)n2)o1	-5	-3%	4	23µM*	2	u
C[C@H](/C=C/[C@H](C)C(C)(C)O)[C@H]1CC[C@H]2/C(=C/C=C3C[C@@H](O)C[C@H](O)C3)CCC[C@]12C	7	x	x	-27%	x	-15%
Cc1ccc2c(c1)c1c3n2CCN(CC(N)=O)C3CCC1 (stereo not drawn)	6	x	-10	u	-2	u
